# Source: PubChem
# gsp agonist – agonists of gsp mutant (McCune-Albright syndrome); Potency, µM (top dose mostly 76.9 µM), without a hit: top-dose activation (cAMP increase), usual class: activators; AID 624287; 340,000 compounds, 0.13% hits; gsp mutant cells, cAMP HTRF, 30 min; active means well fitted activation curve with a large enough effect; inconclusive means small, poorly fitted or top-dose-only effect, or another doubt; inactive means no such curve, though single readings can be large or run the other way; cell line not stated here;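 further: phosphodiesterase inhibitor Ro 20-1724 added with compounds to block cAMP breakdown; potency means the concentration at half of the fitted maximal effect; nearly all actives have a fitted effect of over 60% in size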
#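 Cells in DMEM/10% FBS with G418 were pretreated with compounds in DMSO plus […] (300 uM stock) for 30 min at 37C. cAMP was measured by HTRF (cAMP-d2 plus anti-cAMP antibody-K) after 30 min at room temperature.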
# gsp antagonist – antagonists of gsp mutant (McCune-Albright syndrome); gsp-mutant cells, cAMP HTRF, 30 min; 340,000 compounds, 0.4% hits; Potency, µM (top dose mostly 76.9 µM), for inactives: at the top dose activity change, negative = inhibition, most hits filed as inhibitors; calls by dose curve; cell line not stated here;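 further: intracellular cAMP measured with PDE inhibitor Ro 20-1724 present during compound exposure; potency means the concentration at half of the fitted maximal effect; on the % scale 0 is the no-effect control and ±100 the full control effect; nearly all actives have a fitted effect of over 65% in size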
#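 HTRF cAMP read-out (cAMP-d2 plus anti-cAMP antibody-K in lysis buffer, 30 min RT). Before lysis, cells are exposed to compounds with […] for 30 min at 37C in DPBS containing Ca/Mg, BSA and Tween 20.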
# RXFP1 ag – RXFP1 (human) receptor agonism | Q9HBX9 | HEK293T-RXFP1 cAMP TR-FRET, 30 min; response scale: percent of porcine relaxin response, buffer zero | Potency, µM (highest dose often 57.5 µM), without a hit: at the highest dose activation, actives largely listed as activators | 370,000 compounds, 0.3% hits | AID 2676; active means well fitted activation curve with a large enough effect; inconclusive means small, poorly fitted or top-dose-only effect; further: potency means the concentration at half of the fitted maximal effect; on the % scale 0 is the no-effect control and ±100 the full control effect; nearly all actives have a fitted effect of over 60% in size
# Target sequence (Q9HBX9 whole entry, looked up): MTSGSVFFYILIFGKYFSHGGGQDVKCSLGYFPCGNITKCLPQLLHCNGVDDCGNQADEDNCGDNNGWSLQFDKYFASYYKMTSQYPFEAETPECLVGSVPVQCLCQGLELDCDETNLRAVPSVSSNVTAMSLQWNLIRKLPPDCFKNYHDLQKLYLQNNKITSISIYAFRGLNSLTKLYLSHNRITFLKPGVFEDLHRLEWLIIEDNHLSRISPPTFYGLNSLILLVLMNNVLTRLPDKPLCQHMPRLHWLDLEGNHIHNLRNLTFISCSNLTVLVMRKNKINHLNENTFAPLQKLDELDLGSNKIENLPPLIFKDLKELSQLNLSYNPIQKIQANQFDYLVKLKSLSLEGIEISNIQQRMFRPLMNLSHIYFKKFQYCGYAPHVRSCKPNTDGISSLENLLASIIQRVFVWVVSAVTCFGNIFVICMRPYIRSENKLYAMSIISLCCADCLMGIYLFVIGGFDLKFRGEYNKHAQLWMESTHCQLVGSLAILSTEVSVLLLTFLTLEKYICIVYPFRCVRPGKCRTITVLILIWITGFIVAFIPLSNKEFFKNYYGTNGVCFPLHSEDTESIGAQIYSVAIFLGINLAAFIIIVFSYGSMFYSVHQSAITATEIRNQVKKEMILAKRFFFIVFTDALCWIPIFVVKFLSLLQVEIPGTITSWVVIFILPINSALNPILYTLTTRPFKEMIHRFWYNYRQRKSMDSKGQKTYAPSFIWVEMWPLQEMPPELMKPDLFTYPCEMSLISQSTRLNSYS
#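 HEK293T cells stably expressing RXFP1 were pretreated with the PDE4 inhibitor Ro 20174, exposed to compounds for 30 min at 37C, lysed, and cAMP was read by TR-FRET. Data normalized to buffer (basal) and 29 nM porcine relaxin (100%).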
# RXFP1 antagonist – blocks the human relaxin receptor RXFP1; activity change, negative = inhibition, % at 57.5 µM; HEK293-RXFP1, relaxin-stimulated cAMP HTRF, 30 min; active compounds read low; Q9HBX9; AID 1259400; 350,000 compounds, 0.59% hits;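 active means activity change of -60% or lower, but not beyond a set lower limit; inconclusive means change between -60% and -40%, or beyond the set limit; inactive means change above -40%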; further: on the % scale 0 is the no-effect control and ±100 the full control effect
# * hit, by the source's call; ? = inconclusive; . = no result shown; [ ] = remark or other dose. Most compounds without a hit are left out; they make up all but 0.9% or so of the library.
SMILES,gsp agonist,gsp antagonist,RXFP1 ag,RXFP1 antagonist
Cc1ccccc1Nc1c(-c2cccnc2)nc2cccc(C)n12,-21%,-10%,0%,?
CC1(C)NC(=O)N(CC(=O)Nc2ccc(-n3cnnn3)cc2)C1=O,-31%,11%,.,-71*
COc1ccc(N2CCN(C(=O)CCCCCn3c(=S)[nH]c4ccc(N5CCOCC5)cc4c3=O)CC2)cc1,-20%,.,.,-98*
C=CCNC(=S)Nc1sc2c(c1C(=O)OCC)CC(C(C)C)OC2 (stereo unspecified),?,8%,2%,-96*
OC[C@H]1O[C@H](O[C@]2(CCl)O[C@H](CCl)[C@@H](O)[C@@H]2O)[C@H](O)[C@@H](O)[C@H]1Cl,.,.,.,-4
COC(=O)c1cc2c(=O)c3ccccc3oc2nc1C,-3%[15.4 µM],26%,-2%,-8
O=C(NCCCc1nc2ccccc2n1Cc1ccccc1Cl)C1CCCCC1,.,.,2%,.
CCOC(=O)c1sc2nc(NC(=O)C(C)(C)C)sc2c1C,0%,32µM*,2%,.
Cc1ccc(CNC(=O)c2cc3c(=O)n(Cc4ccco4)ccc3nc2C)cc1,.,.,-5%,0
Cc1ccc(S(=O)(=O)c2cc3c(=O)n4ccccc4nc3n(C3CCCC3)c2=N)cc1,-33%,-3%,-1%,-84*
O=C(c1ccc(F)cc1)N1c2nc(-c3ccco3)nn2C2(CCCCC2)[C@@H]2CCCC[C@@H]21,.,.,3%,-71*
O=C(CCCn1c(=S)[nH]c2cc3c(cc2c1=O)OCO3)NCc1ccco1,4%[15.4 µM],10%,6%,-64*
CCN1CCc2c(sc(NC(=O)c3ccc(S(=O)(=O)N4CCCC(C)C4)cc3)c2C(=O)OC)C1 (stereo unspecified),.,.,-15%,.
CCOc1ccc(-n2cc(-c3ccccc3)c3c(=O)[nH]cnc32)cc1,19%,?,0%,-97*
O=C(Nc1cccnc1)c1ccc(COc2ccccc2Br)o1,-72%,-14%,3%,14
c1ccc(CCNc2nc(-c3ccccc3)cs2)cc1,.,.,.,-36
COc1cc2cc(CCOC(=O)c3ccc(F)cc3)oc(=O)c2cc1OC,.,50µM*,2%,.
Cc1sc2ncn(CC(=O)Nc3ccc(C(C)C)cc3)c(=O)c2c1S(=O)(=O)N1CCN(c2ncccn2)CC1,.,.,25µM*,.
CCC(=O)Nc1ccc(N2CCN(C(=O)c3cccs3)CC2)cc1,3%,-21%,1%,2
O=C(N/N=C\c1ccncc1)c1ccccc1O,-11%[15.4 µM],4%,2%,-1
Cc1cccc(C(=O)N2CCc3cc(CNS(=O)(=O)c4ccc(Cl)s4)ccc32)c1,.,.,7%,2
CCOc1ccccc1CNC(=O)c1sc2ncccc2c1-n1cccc1,.,.,0%,-11
CC(C)(C)C(=O)NC(=S)NNC(=O)C(c1ccccc1)c1ccccc1,-3%,-1%,0%,-94*
Cc1ccc(S(=O)(=O)c2ccc([N+](=O)[O-])o2)cc1,-13%,-5%,.,-60*
COc1ccc(OCC(=O)N/N=C/c2ccncc2)cc1,-4%,-2%,1%,2
SMILES,gsp agonist,gsp antagonist,RXFP1 ag,RXFP1 antagonist
COc1ccc2c(C)cc(=S)[nH]c2c1,40%[15.4 µM],9%,20µM*,28
CN(c1ccccc1)c1nc(N)c([N+](=O)[O-])c(NC2CCCCC2)n1,-54%,50µM*,0%,-16
O=C(CN1C(=O)c2cccc3cccc(c23)C1=O)NCCCO,14µM*,2%,7%,8
O=C(c1ccccc1F)N1c2ncnn2C2(CCCCC2)[C@@H]2CCCC[C@@H]21,.,.,1%,-8
O=[N+]([O-])/C=C\c1ccc(N2CCCC2)c(F)c1,2%,-7%,0%,-68*
CCOC(=O)Cc1nnc2c(Nc3ccc(Cl)cc3)nc3nonc3n12,6%,35µM*,1%,-14
CCN(CC)S(=O)(=O)c1ccc(N(C)C)c(NC(=O)CSCc2c(C)noc2C)c1,26%[15.4 µM],6%,0%,13
COc1ccc(/C=C/C(=O)Nc2ccc(C)c(S(=O)(=O)N3CCOCC3)c2)cc1,.,32µM*,.,.
Cc1ccc(S(=O)(=O)NCCC(=O)N2CCN(S(=O)(=O)c3ccccc3)CC2)cc1C,7%[15.4 µM],-1%,1%,-2
O=C1CC(c2cccc([N+](=O)[O-])c2)c2c(ccc3ccccc23)N1 (stereo unspecified),8%,40µM*,0%,-7
CCOc1c(Cl)cc(CNc2ccc(N3CCCC3)cc2)cc1OC,7%[15.4 µM],5%,0%,-75*
Cn1c(-c2ccc([N+](=O)[O-])cc2)nc2ccccc21,2.2µM*,13%,?,12
CCCCn1c(N2CCC(Cc3ccccc3)CC2)nc2c1c(=O)[nH]c(=O)n2C,15%,9%,1%,-90*
CC(=O)Oc1ccc(/C=C2/C(=O)N(c3ccccc3)N=C2C)cc1,7%[15.4 µM],-19%,-2%,-24
COc1ccc(C(=O)Nc2ccccc2C(=O)O)cc1NC(=O)C(c1ccccc1)c1ccccc1,-2%,40µM*,0%,-24
CC(=O)c1cc(-c2ccccc2)n(CC(=O)NC2CCCCCC2)c1C,.,.,23%,-2
Clc1cccc(CNc2ncnc3c2nc2n3CCCC2)c1,.,.,6%,0
CC(C)N(Cc1ccccc1)C(=O)COC(=O)c1cc(S(=O)(=O)N(C)C)ccc1N1CCCC1,6%,-15%,.,-75*
Cc1nnc2c3ccccc3nc(N3CCN(c4cccc(Cl)c4)CC3)n12,.,.,6%,-31
O=C(CN1C(=O)C(=O)N(CCC2=CCCCC2)C1=O)c1c[nH]c2ccccc12,18%[15.4 µM],-19%,.,-66*
CCOc1ccc(C2/C(=C(\O)c3ccc4c(c3)OCCO4)C(=O)C(=O)N2CCN2CCOCC2)cc1OCC (stereo unspecified),?,6%,6%,10
Oc1cccc(C2c3[nH]c4ccccc4c3CCN2Cc2ccc3c(c2)CCO3)c1 (stereo unspecified),10%[15.4 µM],-5%,0%,-61*
O=C(Nc1ccccc1)C1C(c2ccccc2)C1(Cl)Cl (stereo unspecified),11%[15.4 µM],2%,-1%,-39
O=C(NC1CCCC1)c1cc2cc(Br)ccc2o1,2.5µM*,8%,1%,0
CCOC(=O)c1sc2nc(C)nc(SCC(=O)N(C)C3CCS(=O)(=O)C3)c2c1C (stereo unspecified),16µM*,8%,12%,0
SMILES,gsp agonist,gsp antagonist,RXFP1 ag,RXFP1 antagonist
O=C(Nc1ccccc1Br)C(Cc1ccccc1)NS(=O)(=O)c1cccc2nsnc12 (stereo unspecified),.,.,2%,-22
CCN(C(=O)CCN1C(=O)/C(=C/c2ccccc2)SC1=S)C1CCS(=O)(=O)C1 (stereo unspecified),?,28µM*,-2%,0
Cn1c(=O)c2sccc2n2c(CCC(=O)NCc3ccc(Cl)cc3)nnc12,.,.,?,3
Cc1ccc(CNC(=O)CCc2nnc3ccc(N4CCC5(CC4)OCCO5)nn23)cc1,?,4%,18µM*,16
Cc1cccc(OCC(=O)N(Cc2ccco2)c2c(N)n(Cc3ccccc3)c(=O)[nH]c2=O)c1,-31%,50µM*,-1%,-6
CCc1ccc(NC(=O)CCC(=O)c2ccc(C)cc2)cc1,33%,-12%,-3%,-7
O=C(CSc1ccc2nnc(-c3cccnc3)n2n1)Nc1ccccc1,?,9%,16µM*,12
O=c1oc2c3c(ccc2c2ccccc12)OCN(Cc1ccccc1Cl)C3,.,.,28µM*,2
